Results on 60 compounds are retold here after PubChem BioAssay AID1851 (National Center for Advancing Translational Sciences (NCATS), 2009).

As usually defined, the AC50 is the midpoint of the concentration-response curve, whichever way the signal moves.

Structures are written as SMILES. Among all 16,000 compounds or so, about 5,100 (32%) were called active. Roughly 25% stayed inconclusive and do not appear here. The list shows a part of the results. Unmarked numbers belong to inactive results. Calls come from the whole dose curve; as a rule, active = well fitted curve in the direction sought with a large enough effect; inconclusive = small, poorly fitted or top-dose-only effect, or effect the other way; inactive = no such curve, though single readings can be large or run the other way.
% is set by controls: 0 for no effect and ±100 for the full control effect.

Sequence of Cytochrome P450 3A4 (Homo sapiens) (P08684 whole entry, looked up): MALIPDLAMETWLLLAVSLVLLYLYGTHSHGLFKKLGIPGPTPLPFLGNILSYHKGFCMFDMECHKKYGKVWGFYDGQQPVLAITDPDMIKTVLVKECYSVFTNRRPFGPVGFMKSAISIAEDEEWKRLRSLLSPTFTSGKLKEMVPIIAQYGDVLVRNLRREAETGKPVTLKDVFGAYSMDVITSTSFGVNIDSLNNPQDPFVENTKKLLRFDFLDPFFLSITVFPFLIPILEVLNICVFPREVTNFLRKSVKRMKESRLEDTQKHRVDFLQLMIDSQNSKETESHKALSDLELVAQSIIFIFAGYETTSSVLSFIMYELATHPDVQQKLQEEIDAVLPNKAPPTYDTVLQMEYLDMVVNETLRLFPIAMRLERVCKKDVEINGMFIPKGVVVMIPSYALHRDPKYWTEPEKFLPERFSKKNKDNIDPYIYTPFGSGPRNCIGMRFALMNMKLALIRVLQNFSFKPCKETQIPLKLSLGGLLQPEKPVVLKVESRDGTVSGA

The experiment has as its target Cytochrome P450 3A4 (Homo sapiens) (UniProt P08684). Nature of the experiment: Cytochrome panel assay with activity outcomes. Particulars: recombinant CYP, pro-luciferin dealkylation, luminescence, p450-cyp3a4; series mostly up to 57.1 µM; activity, negative = inhibition: at the top concentration.
As for `CCOC(=O)C1=C(C)NC2(O)c3ccccc3C(=O)C12O` (stereo not given), the “activity, negative = inhibition” value is 8.09%.

As for `Nc1nc2c(C(=O)NCc3cccs3)nnn2c2cccc(Cl)c12`, the activity, negative = inhibition was -1.06% [at 11.4 µM].

`CC1(O)c2ccccc2C(=O)N1CCc1ccccc1F` (stereo not given): the “activity, negative = inhibition” value is -27%.

For the compound `COc1ncc2nc(-c3ccccc3)c(=O)n(C)c2n1`, the “activity, negative = inhibition” value was -25.8%.

For `O=C(O)CCC(=O)c1ccc(Cl)cc1`, the activity, negative = inhibition is 1.22% [at 11.4 µM].

Take `NC(=O)c1ccc(-c2ncc(-c3ccccc3)o2)cc1`: the “activity, negative = inhibition” value was -23.2%.

In the case of `CS(=O)(=O)N1CCC2(CCN(Cc3nccs3)CC2)CC1`, the “activity, negative = inhibition” value is -3.65%.

`O=C(NCc1ccccc1Cl)c1cnccn1`: the AC50 is 1 µM (active).

Consider `CCc1nn(C)c(-c2n[nH]c(=S)n2N)c1Cl`, for which the “activity, negative = inhibition” value was -11.5%.

Regarding `Clc1ccccc1CSc1nnc(/C=C/c2ccccc2)o1`, the “activity, negative = inhibition” value was -23.3%.

As for `COc1ncc2nc(-c3cccs3)c(=O)n(Cc3ccc(F)cc3)c2n1`, the AC50 is 3.16 µM (active).

Consider `O=c1[nH][nH]c(C(F)(F)F)c1C=Nc1cccc(Cl)c1`, for which the “activity, negative = inhibition” value is -6.64%.

With `CCCCN(C(=O)Nc1ccc(OCC)cc1)C1CCN(C(C)=O)CC1`, the “activity, negative = inhibition” value was -4.5%.

Take `CCn1c(C)[n+](CCCS(=O)(=O)[O-])c2cc(Cl)c(Cl)cc21`: the “activity, negative = inhibition” value was 3.69%.

Turning to `COc1ccc(-c2nc3cnc(N4CCN(C)CC4)nc3n(C3CC3)c2=O)cc1`, the “activity, negative = inhibition” value was 4.85%.

With `Cc1noc(C)c1-c1ccc2ncnc(NCc3ccccc3)c2c1`, the AC50 is 10 µM (active).

For the compound `CCOC(=O)/C(C#N)=C1/C=CN(C)C=N1`, the “activity, negative = inhibition” value was 27.7%.

Consider `O=C(O)c1ccc(NS(=O)(=O)Cc2ccccc2)cc1`, for which the “activity, negative = inhibition” value was -11.2% [at 11.4 µM].

For `CC(C)CC1CC(=O)OC1(C)C(=O)CSc1nc2ccccc2s1` (stereo not given), the AC50 was 15.8 µM (active).

Take `CCOC(=O)c1ccc(Nc2nc(-c3cccnc3)nc3ccccc23)cc1`: the AC50 was 11.2 µM (active).

For `Cc1ccc(C)c(N/C(N)=N/c2nc(C)cc(C)n2)c1`, the “activity, negative = inhibition” value was -18.9%.

For `CC(C)CCNC(=O)C12CN(Cc3ccccc3)CC1C(c1cccc([N+](=O)[O-])c1)=NO2` (stereo not given), the AC50 was 12.6 µM (active).

For `CCCCN1C(=O)CN(CCc2ccccc2)C(=O)C1c1ccc(OC)cc1` (stereo not given), the AC50 was 7.94 µM (active).

Consider `O=C(CSc1nnc(SCc2cccc3ccccc23)s1)c1ccc2c(c1)OCO2`, for which the AC50 was 2.82 µM (active).

Regarding `O=C(NCc1cn(-c2ccccc2)nc1-c1ccccc1)c1cc([N+](=O)[O-])cc([N+](=O)[O-])c1`, the AC50 is 2.51 µM (active).

As for `CC(C)[C@](N)(C(=O)O)c1ccccc1`, the activity, negative = inhibition was -13.2% [at 11.4 µM].

In the case of `N[C@@H](C(=O)O)c1ccc(C(=O)O)c(O)c1`, the AC50 result is “inactive”.

As to `CC(=O)c1sc(N)c(C(=O)OC(C)C)c1C`, the “activity, negative = inhibition” value is -29.5%.

With `C[C@@H](C(=O)Nc1ccc2ccccc2c1)[C@H]1C[C@]1(C)[C@H](NC(=O)OCc1ccccc1)c1ccccc1`, the AC50 was 2.51 µM (active).

As to `O=C(CCCN1C(=O)C2C3C=CC(C3)C2C1=O)N1CCN(c2ccccc2)CC1` (stereo not given), the AC50 was 0.794 µM (active).

For `Nc1cc(Cl)nc(N/N=C/c2ccccc2[N+](=O)[O-])n1`, the AC50 was 14.1 µM (active).

As to `CN1CCN(c2ccnc(-c3ccoc3)n2)CC1`, the “activity, negative = inhibition” value was -2.76%.

Regarding `O=C(c1cc(C(F)(F)F)cc(C(F)(F)F)c1)N1CCC[C@@]2(CCN(c3ccccn3)C2)C1`, the AC50 is 3.98 µM (active).

As to `CC(=O)N(/N=C1\Sc2ccccc2C1=O)c1ccccc1`, the “activity, negative = inhibition” value is -26.1%.

In the case of `CN1CCCC1CCNC1C2CC3CC(C2)CC1C3` (stereo not given), the activity, negative = inhibition is -0.75% [at 2.29 µM].

For `Cc1nc(Cl)c(C#N)cc1-c1ccccc1`, the “activity, negative = inhibition” value was -8.93%.

Turning to `O=[N+]([O-])c1ccc([C@@H](Nc2ccccc2)c2ccc3cccnc3c2O)cc1`, the activity, negative = inhibition is -23.7% [at 11.4 µM].

Consider `CCN(CC)c1ccc(/C=N/Nc2nc(C)cc(=O)[nH]2)cc1`, for which the AC50 is 14.1 µM (active).

With `CN(C)c1ncc2nc(-c3cccc(C#N)c3)c(=O)n(CCC#N)c2n1`, the “activity, negative = inhibition” value is 10.2%.

`OC1CC2CC[C@H](C1)N2CCCN1c2ccccc2Sc2ccc(Cl)cc21` (stereo not given in full): the activity, negative = inhibition was -4.29% [at 11.4 µM].

As to `CCC/C=C(\CCC)C(NS(=O)(=O)CC12CCC(CC1=O)C2(C)C)c1ccc(C(=O)OC)cc1` (stereo not given), the AC50 was 3.98 µM (active).

Take `NC(=O)C1(N2CCCCC2)CCN(C(=S)Nc2ccc(Cl)cc2)CC1`: the “activity, negative = inhibition” value is -18%.

On to `CC(=O)Nc1ccc(NC(=O)Cn2c(-c3ccc(F)cc3)cnc2SCC(=O)Nc2c(C)cccc2C)cc1`, for which the AC50 was 3.16 µM (active).

In the case of `CN1CCc2c(cc(O)c(O)c2Cl)[C@H](c2cccc(Cl)c2)C1`, the “activity, negative = inhibition” value was 19.4%.

As to `CCCOC(=O)c1ccc(NC(=O)c2cn(CC)c3nc(C)ccc3c2=O)cc1`, the “activity, negative = inhibition” value is -9.88%.

For `CCCNC(=O)OC[C@@H]1O[C@H](CCO/N=C\C[C@H]2C=C[C@H](OC(C)=O)[C@@H](COC(C)=O)O2)C=C[C@@H]1Oc1ccc(OC)cc1`, the AC50 is 3.98 µM (active).

With `COC(=O)C/C=C\[C@@H](C)[C@@H](/C=N\O[C@@H](C)CN1CCCCc2nc(C)c(C)cc21)NS(=O)(=O)c1ccc(C)cc1`, the AC50 is 3.98 µM (active).

Consider `CN(NC(=O)NN)c1ncc(C(F)(F)F)cc1Cl`, for which the AC50 was 14.1 µM (active).

As to `CC1=N[C@@](C)(COC(=O)[C@]2(C)N[C@](C)(CO)CO2)COC1=O`, the activity, negative = inhibition was -22.8% [at 11.4 µM].

As for `Cc1cccc(NC(NC(=O)c2cccnc2)C(Cl)(Cl)Cl)c1` (stereo not given), the AC50 is 10 µM (active).

On to `COc1ccc(O[C@H]2C=C[C@@H](c3ccccc3)O[C@H]2COC(=O)CC/C(C)=N\O[C@@H](C)CN2CCCc3nc(C)c(C)cc32)cc1`, for which the AC50 is 3.16 µM (active).

As to `CCCCS(=O)(=O)NC1=NCN(Cc2ccco2)CN1`, the “activity, negative = inhibition” value is -13.9%.

Turning to `O=C1NC(c2ccccc2)=NC1(NS(=O)(=O)c1ccccc1)C(F)(F)F` (stereo not given), the “activity, negative = inhibition” value is -3.82%.

`Cc1nc2cnc(N(C)C)nc2n(C2CC2)c1=O`: the “activity, negative = inhibition” value was 2.85%.

Consider `Cc1cnc(CNc2ncnc3ccc(-c4cccc(C#N)c4)cc23)cn1`, for which the AC50 was 3.16 µM (active).

With `Cc1ccc(C(=O)NC2CCCCC2)cc1`, the “activity, negative = inhibition” value was -27.2%.

Regarding `O=C(Nc1cccc(F)c1)N1CC2(CCN(S(=O)(=O)c3ccccc3)CC2)C1`, the “activity, negative = inhibition” value was -16.5%.

`Cc1cnc(CNc2ncncc2-c2ccoc2)cn1`: the AC50 was 2 µM (active).

As to `CCCCOC(=O)C1=C(C)Nc2ncnn2C1c1cc(OC)ccc1OC` (stereo not given), the AC50 is 7.08 µM (active).

As for `CCOc1ccc(NC(=S)N(Cc2ccc(Cl)cc2)Cc2ccco2)cc1`, the AC50 is 3.55 µM (active).
